In PubChem BioAssay AID488856 (Sanford-Burnham Center for Chemical Genomics, 2010):
The whole screen tested about 1,400 compounds, of which about 50 (4%) were called active. Only a sample is shown. A number with no mark means an inactive call.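 The calls were made as follows: active = mean inhibition across replicates above about 26% (limit read from the data); inactive = the rest.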

These compounds were tested against Caspase-3 (Homo sapiens) (UniProt P42574) (assay: CASP3 inhibitor validation, counterassay for project on UBE2N polyubiquitination blockers, biochemical, one dose (AID 488856;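 also: plate controls were DMSO with caspase-3 for no effect and DMSO wells lacking enzyme for full effect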)). Conditions: Recombinant caspase-3, Caspase-Glo 3/7 luminescence, 60 min; at 20 µM; active compounds read high.
Caspase-3 (Homo sapiens), sequence (P42574 whole entry, looked up): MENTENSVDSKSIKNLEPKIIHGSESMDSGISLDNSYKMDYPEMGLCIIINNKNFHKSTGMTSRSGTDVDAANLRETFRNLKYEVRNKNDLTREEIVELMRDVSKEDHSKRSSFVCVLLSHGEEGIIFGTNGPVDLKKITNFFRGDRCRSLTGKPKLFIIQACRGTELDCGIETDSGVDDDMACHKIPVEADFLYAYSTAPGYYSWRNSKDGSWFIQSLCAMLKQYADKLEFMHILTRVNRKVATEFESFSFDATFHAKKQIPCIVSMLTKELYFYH
With `Cc1c(CN2CCC(CO)(CCOc3ccccc3)CC2)[nH]c2ccc(Cl)cc12` the inhibition was -3.8%.
`COc1cccc(Cn2cnc3c([N+](=O)[O-])c(C)c(C)cc32)c1` gave an inhibition of -0.7%.
`C#CCOCCOCCOCCNc1nc(N2CCN(C(=O)CCCCCCCCCCNC(=O)[C@H](CCCCN)n3cc(C)nn3)CC2)nc(N2CCN(C(=O)CCCCCCCCCCNC(=O)[C@H](CO)n3cc(CCCSC)nn3)CC2)n1` showed an inhibition of -3.2%.
With `OCCNc1nc(Nc2ccc(Cl)c(Cl)c2)nc2ccccc12` the inhibition was -0.1%.
`CCCCN(C)CCCNC(=O)c1cc(-c2cccs2)nc2ccccc12` gave an inhibition of -3.7%.
`Cc1ccc(-c2noc(CCC(=O)Nc3ccccc3N3CCN(C)CC3)n2)cc1` was tested, and the inhibition was -3.5%.
With `CCOC(=O)C1=C(c2ccccc2)O/C(=C(/C(=O)OC)C(F)(F)F)S1` the inhibition was 1.4%.
In the case of `CCOC(=O)N1CCN(C(=O)Cc2ccc(-n3c(=S)[nH]c4ccccc4c3=O)cc2)CC1`, the inhibition is reported as -0.5%.
Compound `Cc1ncc(CO)c(/C=N/NC(=O)c2cccc(S(=O)(=O)N3CCCC3)c2)c1O` has an inhibition of -0.5%.
In the case of `COc1ccc(C(CNC(=O)c2ccc(S(=O)(=O)Nc3ccccc3F)cc2)N(C)C)cc1` (stereo not given), the inhibition is reported as 2.2%.
For `Cc1ccc(C(=O)N/C(=C/c2ccc(-c3cccc([N+](=O)[O-])c3)o2)C(=O)NCCCN(C)C)cc1`, the inhibition was -0.7%.
For `CCC(C(=O)NC1CCCC1)N(C(=O)c1snc(C(N)=O)c1N)c1ccc2c(c1)OCCO2` (stereo not given), the inhibition was 1.4%.
`COc1cccc(N(C(=O)c2snc(C(N)=O)c2N)C(C(=O)NCC2CCCO2)c2c[nH]c3ccccc23)c1` (stereo not given) was tested, and the inhibition was -8.9%.
`COc1ccc2sc(-c3ccc(S(C)(=O)=O)cc3)c(C#Cc3cncn3C)c2c1` gave an inhibition of 0.2%.
`COc1ccc(N(C(=O)c2snc(C(N)=O)c2N)C(C(=O)NC2CCCC2)c2ccco2)cc1OC` (stereo not given) gave an inhibition of -0.3%.
In the case of `NC(N)=Nc1nc(-c2ccccc2)c2cc(Cl)ccc2n1`, the inhibition is reported as -2.7%.
For `O=c1c2c(nc3n1CCCCC3)sc1c(O)cccc12`, the inhibition was 77.2% (active).
In the case of `CCN1CCN(CCNC(=O)c2ccc(/C=C3/Sc4ccccc4N(Cc4cccc(C)c4)C3=O)cc2)CC1`, the inhibition is reported as 2.4%.
`C#CCOCCOCCOCCNc1nc(N2CCN(C(=O)C([C@@H](C)CC)n3cc(C(N)COC(=O)C(F)(F)F)nn3)CC2)nc(N2CCN(C(=O)[C@H](CCCCN)n3cc(C(N)CC(C)C)nn3)CC2)n1` (stereo not given in full) gave an inhibition of -1%.
Compound `CC1CC(C)(C)n2c(O)c(N=NC(N)=S)c3cccc1c32` (stereo not given) has an inhibition of -2.8%.
In the case of `CN1CCC(CN)(N2CCN(c3ccccc3)CC2)CC1`, the inhibition is reported as -2.2%.
`COc1ccc(C(CNC(=O)c2cccc(NS(=O)(=O)c3ccc(C)c(F)c3)c2)N2CCCC2)cc1` (stereo not given) was tested, and the inhibition was 0.9%.
With `COc1ccc(-n2nnnc2-c2nc3ccccc3s2)cc1` the inhibition was 85.5% (active).
Compound `CN1CCN(CCCNC(=O)c2ccc(/C=C3\Oc4ccccc4N(Cc4ccc(Cl)cc4)C3=O)cc2)CC1` has an inhibition of -0.4%.
Compound `CCOc1ccc2nc(N(CCCN(C)C)C(=O)c3ccc(C(=O)c4ccccc4)cc3)sc2c1` has an inhibition of 3.4%.
Work on `S=c1nc2ccccc2c2nc(-c3cccnc3)[nH]n12` yielded an inhibition of 16%.
For `COc1ccc(-c2sc3ccccc3c2-c2ccc(OCCN3CCOCC3)cc2)cc1`, the inhibition was 0.1%.
In the case of `C#CCOCCOCCOCCNc1nc(N2CCN(C(=O)C(Cc3ccc(O)cc3)n3cc(C(N)CC(C)C)nn3)CC2)nc(N2CCN(C(=O)C(Cc3ccc(O)cc3)n3cc(C(N)C(C)CC)nn3)CC2)n1` (stereo not given), the inhibition is reported as 0.7%.
Compound `COc1ccc(/C=N\NC(=O)c2sc(N)nc2C)cc1OC` has an inhibition of 23%.
For `Cc1cccc(OCC(O)CN2CCN(CCN3C(=O)c4cccc5cccc(c45)C3=O)CC2)c1C` (stereo not given), the inhibition was 2.6%.
With `NC(=O)NC(CC(=O)NNC(=O)c1ccccn1)c1ccc(Cl)cc1` (stereo not given) the inhibition was -0.9%.
`Cc1ccc(N(C(=O)c2snc(C(N)=O)c2N)C(C(=O)NCC2CCCO2)c2c[nH]c3ccccc23)cc1` (stereo not given) was tested, and the inhibition was 0.8%.
Work on `COc1ccccc1NC(=O)CSc1nnc(-c2ccoc2C)n1CCc1ccccc1` yielded an inhibition of -0.3%.
For `O=S(=O)(c1ccc(NC(=S)NN=C(C2CC2)C2CC2)cc1)N1CCOCC1`, the inhibition was 3.2%.
For `C=C1c2c(Cl)ccc(O)c2C(O)=C2C(=O)[C@]3(O)C(O)=C(C(N)=O)C(=O)[C@@H](N(C)C)[C@@H]3[C@@H](O)C12` (stereo not given in full), the inhibition was 1.1%.
In the case of `CSCCC(NC(=O)c1ccc(Cl)cc1Cl)C(=O)NNC(=O)c1csc(N2CCOCC2)n1` (stereo not given), the inhibition is reported as 1.1%.
With `Cc1cc(C)c(NC(=O)C[N+](C)(C)CC(O)COc2cccc3ccccc23)c(C)c1` (stereo not given) the inhibition was -2.3%.
In the case of `COc1cccc2sc3cc(NCC[C@@H]4CCCN4C)ccc3c(=O)c12`, the inhibition is reported as 63.1% (active).
Work on `Cc1ccc(C(C(=O)NCC2CCCO2)N(C(=O)c2snc(C(N)=O)c2N)c2ccc(C(C)C)cc2)o1` (stereo not given) yielded an inhibition of -0.8%.
`CN(C)CCCN(C(=O)c1ccc(S(=O)(=O)N2CCCCCC2)cc1)c1nc2cc3c(cc2s1)OCCO3` was tested, and the inhibition was 1.4%.
`CCCCCCCCCCOC(=O)Cn1c(COc2cccc(OC)c2)[n+](C)c2ccccc21` gave an inhibition of 3.3%.
`C#CCOCCOCCOCCNc1nc(N2CCN(C(=O)C([C@@H](C)O)n3cc([C@@H](N)CCCCN)nn3)CC2)nc(N2CCN(C(=O)[C@H](CCCCN)n3cc(CN)nn3)CC2)n1` (stereo not given in full) showed an inhibition of 1.6%.
`O=c1cc(CO)oc(C(Nc2cccc([N+](=O)[O-])c2)c2ccccn2)c1O` (stereo not given) was tested, and the inhibition was 1.9%.
In the case of `CCCCN(CCCC)CCC(O)c1cc2c(Cl)cc(Cl)cc2c2cc(C(F)(F)F)ccc12` (stereo not given), the inhibition is reported as 3.4%.
With `c1ccc2c(CCN3CCNC[C@H]3Cc3cccc4ccccc34)cccc2c1` the inhibition was 5%.
`CC(=O)Nc1ccc(NC(=O)c2sc3nc4c(c(-c5ccc(C)cc5)c3c2N)CCC4)cc1` showed an inhibition of 4.6%.
In the case of `COC(=O)c1cc(-c2cccs2)nc2ccccc12`, the inhibition is reported as -2.9%.
For `c1ccc(C[C@H]2CNCCN2CCC23CC4CC(CC(C4)C2)C3)cc1`, the inhibition was -0.9%.
`CN(C(=O)CN(CCO)CC(=O)N(C)C(C)(C)Cc1ccccc1)C(C)(C)Cc1ccccc1` was tested, and the inhibition was -0.1%.
`CCOC(=O)c1ccc(NC(=O)c2nc[nH]c2C(=O)NCc2ccccc2)cc1` gave an inhibition of 1.9%.
With `CCOc1ccc(N(C(=O)c2snc(C(N)=O)c2N)C(C(=O)NCC2CCCO2)c2c[nH]c3ccccc23)cc1` (stereo not given) the inhibition was -4.2%.
`C#CCOCCOCCOCCNc1nc(N2CCN(C(=O)[C@H](CCCCN)n3cc([C@@H](N)C(C)CC)nn3)CC2)nc(N2CCN(C(=O)[C@H](Cc3ccc(O)cc3)n3cc([C@@H](N)C(C)CC)nn3)CC2)n1` (stereo not given in full) showed an inhibition of -3.4%.
In the case of `CCN(CC)CCNC(=O)c1ccc(NC(=O)c2cc(-c3ccncc3)nc3ccccc23)cc1`, the inhibition is reported as -3.4%.
`CCCC[C@@H]1CN=C(N)N1CCc1cc(C(F)(F)F)cc(C(F)(F)F)c1` was tested, and the inhibition was 0.9%.
`Cc1nc(N2CCN(c3ccccn3)CC2)c2c(C)c(C(=O)Nc3ccc(F)cc3)sc2n1` showed an inhibition of -2.6%.
`Cn1c(C(=O)NCCCN2CCN(c3cccc(Cl)c3)CC2)cc2c(=O)n(C)c3ccccc3c21` showed an inhibition of 1.8%.
`CCCOc1ccc(Cl)cc1Nc1nc(NCCO)nc(N2CCCC2)n1` was tested, and the inhibition was 6.6%.
For `C#CCOCCOCCOCCNc1nc(N2CCN(C(=O)CCCCCCCCCCNC(=O)[C@H]([C@@H](C)CC)n3cc(CCCCN=C(N)N)nn3)CC2)nc(N2CCN(C(=O)CCCCCCCCCCNC(=O)[C@H](CO)n3cc(CCCSC)nn3)CC2)n1`, the inhibition was -0.7%.
For `COc1ccc2sc(-c3ccccc3OC)c(-c3ccc(OCCN4CCCC4)cc3)c2c1`, the inhibition was -2.6%.
In the case of `CCOC(=O)[C@@H]1[C@H]2COc3cc(OC)ccc3[C@H]2N2C(=O)N(c3ccc(F)cc3)C(=O)[C@]12C`, the inhibition is reported as 3.4%.
Compound `CC(C)n1cnc2c(Nc3cccc(Cl)c3)nc(N(CCO)CCCO)nc21` has an inhibition of -1.5%.
For `Cc1cccc(-c2nc3ccc(C(=O)NCCN4CCN(C)CC4)cc3nc2-c2cccc(C)c2)c1`, the inhibition was -4%.
For `O=c1cc(CO)oc(C(Nc2cccc(C(F)(F)F)c2)c2ccccn2)c1O` (stereo not given), the inhibition was -1.4%.
`NC[C@H](Cc1ccccc1)NCCc1cc(C(F)(F)F)cc(C(F)(F)F)c1` gave an inhibition of -2.6%.
For `Cc1ccccc1C(=O)OC1OC(=O)C(Cl)=C1Nc1ccccc1` (stereo not given), the inhibition was -0.3%.
`CN(C)CC(O)COc1ccc(C(C)(C)c2ccc(OCC(O)CN(C)C)cc2)cc1` (stereo not given) was tested, and the inhibition was 3.6%.
`CCOCCCNC(=O)c1cn(CC(C)C)c(=O)c2c1c1ccccc1n2C` showed an inhibition of -2.3%.
Compound `CN(C)CCCN(C(=O)c1ccc(S(=O)(=O)N2CCCCCC2)cc1)c1nc2ccc(Br)cc2s1` has an inhibition of 0.1%.
`COc1ccc(-c2nnc3ccc(SCc4ccccc4)nn23)cc1` showed an inhibition of -6.5%.
`CCN(CC(=O)NCc1cccs1)C(=O)c1cccc(S(=O)(=O)Nc2ccccc2OC)c1` gave an inhibition of -1.4%.
